# Glyco luc inh – N-linked glycosylation inhibition; D54 ERlucT glycosylation luciferase reporter, 24 h; percent of 100 nM tunicamycin response; reporter increase, % at 12.5 µM; actives 0.23% (n = 360,000); AID 588692;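 active = mean luciferase reporter signal, scaled so untreated is 0 and the glycosylation-blocking control 100, at or above a set limit in every replicate; inconclusive = mean reaches the limit but not every replicate does; inactive = mean below the limit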;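 also: luciferase carries N-glycosylation sites so blocking glycosylation raises the light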
# Vif inh – HIV Vif inhibition | HEK293T cells, Vif self-association by quenched fluorescence, imaging, 24 h | actives 0.35% (n = 340,000) | inhibition, % at 7.49 µM; in the data active = inhibition above about 50%, passing the limit was not always enough; inconclusive = no clear call, values can overlap the other calls; inactive = below about 31%
# PvdQ acylase – blocks Pseudomonas aeruginosa PvdQ acylase activity; purified PvdQ acylase, fluorescence plate reader; inhibition, % at 10 µM; actives 0.063% (n = 340,000); AID 488965; in the data active = inhibition above about 30%, passing the limit was not always enough; inconclusive = no clear call, values can overlap the other calls
# esBAF inh – blocks esBAF chromatin remodeling in mouse ES cells; Bmi1-luciferase knock-in reporter, 24 h; 100% = twice the neutral-well signal; reporter increase, % at 12.5 µM; actives 2% (n = 350,000); in the data active = activation above about 40%; inconclusive = no clear call, values can overlap the other calls;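 also: a rise in the Bmi1 reporter signal indicates esBAF inhibition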
# MITF TRPM1 HTS – activators of MITF-driven TRPM1 promoter activity in SK-MEL-5 cells. SK-MEL-5 TRPM1-promoter luciferase, 24 h; % of positive control, neutral wells = 0. actives 0.75% (n = 300,000). activation, % at 12.5 µM;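 active = mean activation of at least 80% with every replicate also reaching 80%; inconclusive = mean reaches 80% but some replicate falls short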
# Wnt bcat act – activates Wnt/beta-catenin signaling in a reporter cell assay; AID 743398; actives 1.2% (n = 300,000); activation, % at 9.35 µM; activator, plate reader; in the data active = activation above about 30%, passing the limit was not always enough; inconclusive = no clear call, values can overlap the other calls
# A number is an active result; n = inactive; u = inconclusive; x = no result given. Compounds with a hit are over-represented: about 2.9% of the library has one in this group of screens.
SMILES,Glyco luc inh,Vif inh,PvdQ acylase,esBAF inh,MITF TRPM1 HTS,Wnt bcat act
CCCc1nnc(NC(=O)Nc2ccccc2OC)s1,n,n,n,x,n,x
COc1cc(N=Nc2cccc(S(N)(=O)=O)c2)c2ccccc2c1N,116,53,n,n,n,n
O=C(Nc1nc(-c2ccc(Cl)cc2)cs1)C1CCCO1 (stereo not drawn),n,n,n,47.8,n,64.6
Cc1ccc(NC(=O)c2cc(-c3ccco3)on2)cc1,n,n,n,x,90,x
O=C(COc1ccc(Cl)cc1Cl)N1CCCCCC1,n,n,n,48,x,x
O=C(N/N=C/c1cccs1)c1cc(-c2ccncc2)nc2ccccc12,n,117,n,n,n,n
C[C@@H]1CN([C@@H](C)CO)C(=O)Cc2cc(NC(=O)CCCN(C)C)ccc2O[C@@H]1CN(C)S(=O)(=O)c1ccccc1,x,x,x,n,x,x
O=C(Nc1ccc(N2CCOCC2)cc1)c1cc2ccccc2o1,n,n,n,46,n,x
COc1ccc(NC(=O)/C=C/c2cccc(Br)c2)cn1,n,n,n,67,n,n
CCCNC(=O)N1C[C@H](C)[C@@H](OC)CN(C)C(=O)c2cc(NC(=O)C3CCC3)ccc2OC[C@H]1C,x,x,x,n,x,x
COc1ccccc1S(=O)(=O)N1CC[C@@H]2[C@H]1c1cc(-c3ccccc3F)ccc1N[C@@H]2CO,x,x,x,n,x,x
N#Cc1cnc2cc(-c3ccccc3)nn2c1N,n,x,n,n,x,n
Cc1noc(C)c1NC(=O)N(C)C[C@H]1Oc2ccc(NC(=O)NC(C)C)cc2CC(=O)N([C@H](C)CO)C[C@H]1C,x,x,x,n,x,x
C[C@@H]1CN([C@H](C)CO)C(=O)c2cc(NC(=O)C3CC3)ccc2O[C@@H]1CN(C)S(=O)(=O)c1ccc(F)cc1,x,x,x,n,x,x
COc1ccc(-c2csc(NC3OC(=O)c4c3ccc(OC)c4OC)n2)cc1OC (stereo not drawn),n,n,n,x,x,n
COc1ccc(NC(=O)c2cc(C(C)C)on2)c(OC)c1,n,x,n,50,n,n
COC(=O)c1ccc(NC(=O)c2cc3sccc3n2C)cc1,n,x,n,55,n,n
COc1cc(OC)cc(-c2c(-c3cccs3)c3cc(-c4ccc(C(N)=O)cc4)ccc3n2C)c1,n,112,n,n,n,n
C[C@H](CO)N1C[C@H](C)[C@@H](CN(C)Cc2cccc(F)c2)Oc2ncc(-c3cccc(F)c3)cc2C1=O,x,x,x,n,x,x
CN(C)c1cccc(C(=O)NCC(c2ccco2)N(C)C)c1 (stereo not drawn),n,n,n,40.3,n,n
C[C@H]1CCCCO[C@H](CN(C)C(=O)Nc2ccc(F)cc2)[C@@H](C)CN([C@@H](C)CO)C(=O)c2cc(NS(=O)(=O)c3cn(C)cn3)ccc2O1,x,x,x,n,x,x
Cc1ccsc1C1Nc2ccccc2-c2nc3ccccc3n21 (stereo not drawn),n,n,n,x,n,n
CC(OC(=O)c1cccs1)C(=O)NCc1ccccc1 (stereo not drawn),n,n,n,n,n,53
O=C(Nc1ccc(F)cc1)Nc1ccc2c(c1)[C@@H]1C[C@@H](CC(=O)N3CCOCC3)O[C@H](CO)[C@@H]1O2,x,x,x,n,x,x
C[C@@H]1CN([C@@H](C)CO)C(=O)c2cc(NC(=O)Nc3cccc4ccccc34)ccc2O[C@@H]1CN(C)Cc1ccc(C(=O)O)cc1,x,x,x,n,x,x
SMILES,Glyco luc inh,Vif inh,PvdQ acylase,esBAF inh,MITF TRPM1 HTS,Wnt bcat act
C[C@@H]1CN([C@H](C)CO)C(=O)c2cc(NC(=O)CCC(F)(F)F)ccc2O[C@H]1CN(C)S(=O)(=O)c1cn(C)cn1,x,x,x,n,x,x
O=C(O)[C@@H]1[C@@H](CO)[C@@H]2Cn3c(ccc(-c4cccc(F)c4)c3=O)[C@@H]2N1C(=O)c1ccccn1,x,x,x,n,x,x
Cc1ccc(C(=O)Nc2ccc(N3CCCC3)cc2)cc1,n,n,n,44,n,n
COc1ccc(/C=N/Nc2nc(C)nc(N)n2)cc1,n,n,n,55,n,n
O=C1Nc2ccccc2C(O)(C(=O)N2CCCCC2)N1c1ccccc1 (stereo not drawn),n,n,n,n,n,n
O=C(CCc1nnc(CCCc2ccccc2)o1)NC(C1CC1)C1CC1,n,n,n,x,n,n
O=C(Nc1ccc(Cl)cc1)c1csc(COCCO)n1,n,n,x,53,x,n
O=C1C(=O)c2c(C(=O)c3ccccc3)coc2-c2ccccc21,n,x,n,66.8,n,n
C=CCNC(=O)C1CCN(c2nc(C)cc(-c3ccccc3)n2)CC1,n,n,n,56,n,n
CN(CCCC1CCCC1)C(=O)CCc1nnc(-c2ccccc2)o1,n,n,n,84,n,n
Oc1ccccc1/C=N/NC(=S)NC1CC2CC1C1C=CCC21 (stereo not drawn),n,n,n,56.8,n,48.6
CCOc1ccc(NC(=S)Nc2cccc3ccccc23)cc1,n,n,n,n,n,31
Cc1ccc(S(=O)(=O)Nc2ccc3c(c2)C(=O)N([C@H](C)CO)C[C@@H](C)[C@@H](CN(C)C(=O)Nc2ccc4c(c2)OCO4)O3)cc1,x,x,x,n,x,x
COc1ccc(-c2nc3c4ccccc4ccn3c2Cc2cccc(F)c2)cc1OC,n,x,x,41,x,n
COc1ccc(C(=O)c2sc(Nc3ccc(NC(C)=O)cc3)nc2C)cc1,n,n,n,n,x,n
C/C(=N/Nc1ccc([N+](=O)[O-])cc1)c1c[nH]c2ccccc12,n,x,n,58,x,n
CO[C@H]1CN(C)C(=O)c2ccc(NS(=O)(=O)c3ccccc3)cc2OC[C@H](C)N(Cc2cccnc2)C[C@@H]1C,x,x,x,n,x,x
CC(C)CC#Cc1ccc2c(c1)O[C@@H](CN(C)C(=O)c1cccc(F)c1)[C@H](C)CN([C@@H](C)CO)S2(=O)=O,x,x,x,n,x,x
CCOc1cccc(C(=O)NC(=S)Nc2ccccc2)c1,n,n,n,x,92.9,n
Cn1ccs/c1=N\C(=O)Nc1ccccc1,n,n,n,56,91,n
O=C(NC(=S)Nc1ccc2[nH]ncc2c1)c1ccccc1,n,x,n,66.2,n,x
Cc1ccc(S(=O)(=O)N(C)C[C@@H]2OCCCC[C@H](C)Oc3ccc(NC(=O)NC(C)C)cc3C(=O)N([C@H](C)CO)C[C@@H]2C)cc1,x,x,x,n,x,x
Cc1ccc(NC(=O)c2cnn(-c3ccccc3)c2NC(=O)c2ccco2)cc1C,n,n,n,55,n,n
COc1ccc(-c2cc3ncc(-c4ccccc4)c(N)n3n2)cc1,n,n,n,x,147,n
C[C@H](CO)N1C[C@H](C)[C@H](CN(C)C(=O)CN2CCOCC2)Oc2ncc(-c3cncnc3)cc2C1=O,x,x,x,n,x,x
SMILES,Glyco luc inh,Vif inh,PvdQ acylase,esBAF inh,MITF TRPM1 HTS,Wnt bcat act
Cc1cc(NO)nc(-c2ccc(Br)cc2)n1,n,n,n,50.8,n,x
CNC[C@H]1Oc2ccc(NC(=O)Nc3ccc(OC)cc3)cc2CC(=O)N([C@@H](C)CO)C[C@@H]1C,x,x,x,n,x,x
CO[C@H]1CN(C)C(=O)c2ccc(NC(=O)C3CC3)cc2OC[C@@H](C)N(C(=O)C2CCCCC2)C[C@H]1C,x,x,x,n,x,x
Cc1ccc(NCC(=O)N/N=C\C(Br)=C\c2ccccc2)cc1,n,n,n,55,n,n
COc1cccc(Nc2nc(CC(C)=O)ns2)c1,x,x,n,x,n,x
CN(C)c1ccc(C(=O)N=c2sccn2C)cc1[N+](=O)[O-],n,n,n,56,n,n
COc1ccc(CN(C)C[C@@H]2OCCCC[C@H](C)Oc3ccc(NC(=O)Nc4ccc(F)cc4)cc3C(=O)N([C@@H](C)CO)C[C@H]2C)cc1,x,x,x,n,x,x
COc1cc(OC)c(C(=O)O/N=C(\N)c2ccccn2)cc1OC,n,n,n,n,n,n
O=C(C[C@@H]1C[C@H]2c3cc(NS(=O)(=O)c4ccc(F)cc4)ccc3O[C@H]2[C@H](CO)O1)N1CCc2ccccc2C1,x,x,x,n,x,x
